The record followed here is PubChem BioAssay (EPA / NIEHS).

Active and inactive are the calls of the source. The calls were made as follows: active = hit-call score of the fitted dose curve at least 0.9, where 1 is the maximum; inactive = score below 0.9.

A short description of the first assay: ATG_TAL_CIS: Attagene CIS-FACTORIAL HepG2 Assay for human TAL Basal Promoter (AID 2282966).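 Also: background control endpoint measuring basal TAL promoter reporter mRNA not a specific factor.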 The settings on record: HepG2 Attagene cis-factorial TAL promoter reporter; actives raise or lower the signal. The gist of the method: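 Steps: transfect HepG2 with multiple reporter transcription units; dose 24 h; isolate RNA, reverse-transcribe, PCR-amplify, label with 6-FAM, digest with HpaI; resolve by capillary electrophoresis. Bidirectional fitting against DMSO baseline.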
Turning to `O=c1cc(-c2ccccc2)oc2ccc3ccccc3c12`, the result was inactive.

Consider `O=C(Nc1ccc(Cl)c(Cl)c1)c1cc(Cl)cc(Cl)c1O`, for which the compound was classed as inactive.

Consider `c1ccc2c(c1)CCC2`, for which the call was inactive.

For the compound `O=C1Cc2ccccc2N1c1c(Cl)cccc1Cl`, the outcome was inactive.

By AC50 is commonly meant the midpoint of the concentration-response curve, whichever way the signal moves. With `Clc1ccc(Nc2nnc(Cc3ccncc3)c3ccccc23)cc1`, the AC50 is 11.2 µM (active).

With `Brc1cc(Br)c(Oc2c(Br)cc(Br)c(Br)c2Br)cc1Br`, the compound was classed as inactive.

For `C=CC(=O)OCCC(F)(F)C(F)(F)C(F)(F)C(F)(F)C(F)(F)C(F)(F)F`, the compound was called inactive.

Regarding `O=C(C=C(O)C(F)(F)F)C(F)(F)F`, the outcome was inactive.

As to `Nc1cc(Cl)c(-c2cc(Cl)c(N)cc2Cl)cc1Cl`, the call was inactive.

In the case of `CCC(=O)C=Cc1ccc(OC)cc1`, the compound was classed as inactive.

Take `COC(O)c1ccccc1` (stereo unspecified): the result was inactive.

Consider `CC1CCC(C(=O)O)CC1` (stereo unspecified), for which the call was inactive.

Regarding `CC1CNCC(C)O1` (stereo unspecified), the call was inactive.

With `Cc1ccc(N=Nc2c(O)ccc3ccccc23)c(C)c1`, the compound was classed as inactive.

Consider `Nc1ccc(O)c(C(=O)O)c1`, for which the result was inactive.

Regarding `Cc1[nH]nc2c1N=C(c1ccccc1Cl)c1cc([N+](=O)[O-])ccc1N2`, the compound was called inactive.

For the compound `O=C(O)C(=O)O`, the compound was called inactive.

Consider `CCc1cccc(CC)c1N(COC)C(=O)CS(=O)(=O)O`, for which the outcome was inactive.

As to `Clc1ccc2c(Cl)ccnc2c1`, the compound was classed as inactive.

For the compound `COC1=CC(=O)C[C@@H](C)[C@]12Oc1c(Cl)c(OC)cc(OC)c1C2=O`, the result was inactive.

As to `O=C(Nc1cccc([N+](=O)[O-])c1)c1cc2ccccc2cc1O`, the compound was classed as inactive.

Consider `CCc1cccc(CC)c1NC(=O)C(=O)O`, for which the outcome was inactive.

`O=CC(F)(F)C(F)(F)C(F)(F)F`: the call was inactive.

As to `CCCCCCc1ccc(N)cc1`, the outcome was inactive.

Consider `COc1cccc(O)c1`, for which the result was inactive.

With `FC(F)(F)C1(F)C(F)(F)C(F)(F)C(F)(F)C1(F)F`, the result was inactive.

As for `C=CC(=O)OCCC(F)(F)C(F)(F)C(F)(F)C(F)(F)C(F)(F)C(F)(F)C(F)(F)C(F)(F)F`, the result was inactive.

With `CCCCCc1ccc(O)cc1`, the outcome was inactive.

For `O=C1OC(=O)c2cc(-c3ccc4c(c3)C(=O)OC4=O)ccc21`, the compound was called inactive.

On to `FC(F)(F)C(F)(F)C(F)(F)C(F)(F)I`, for which the result was inactive.

Turning to `OCCN1CN(CCO)CN(CCO)C1`, the compound was classed as inactive.

`Oc1c(Cl)cc(Cl)cc1Sc1cc(Cl)cc(Cl)c1O`: the outcome was inactive.

Turning to `COc1cc([N+](=O)[O-])ccc1N`, the call was inactive.

`CC(C)(c1ccc(Oc2ccc(N)cc2)cc1)c1ccc(Oc2ccc(N)cc2)cc1`: the compound was classed as inactive.

As to `CCCC=O`, the result was inactive.

As for `CCCCCCCCC(C)=O`, the call was inactive.

On to `NC(C(F)(F)F)C(F)(F)F`, for which the outcome was inactive.

On to `Cc1ccc(C)c(S(=O)(=O)O)c1`, for which the call was inactive.

The nature of another assay: ATG_TGFb_CIS: Attagene CIS-FACTORIAL HepG2 Assay for human Transforming Growth Factor (TGF) (AID 2282967). The note with it: HepG2 Attagene CIS TGFb reporter, mRNA transcription; actives raise or lower the signal. The gist of the method:
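HepG2 cells transiently transfected with cis-promoter-driven multiplexed reporter units; 24 h compound exposure. Reporter mRNA measured by RT-PCR, 6-FAM labeling, HpaI digestion and capillary electrophoresis; bidirectional fit versus DMSO baseline.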
In the case of `O=c1cc(-c2ccccc2)oc2ccc3ccccc3c12`, the result was inactive.

For `O=C(Nc1ccc(Cl)c(Cl)c1)c1cc(Cl)cc(Cl)c1O`, the result was inactive.

As to `c1ccc2c(c1)CCC2`, the compound was classed as inactive.

As for `O=C1Cc2ccccc2N1c1c(Cl)cccc1Cl`, the outcome was inactive.

Turning to `Clc1ccc(Nc2nnc(Cc3ccncc3)c3ccccc23)cc1`, the compound was called inactive.

Take `Brc1cc(Br)c(Oc2c(Br)cc(Br)c(Br)c2Br)cc1Br`: the result was inactive.

On to `C=CC(=O)OCCC(F)(F)C(F)(F)C(F)(F)C(F)(F)C(F)(F)C(F)(F)F`, for which the compound was called inactive.

Regarding `O=C(C=C(O)C(F)(F)F)C(F)(F)F`, the result was inactive.

Regarding `Nc1cc(Cl)c(-c2cc(Cl)c(N)cc2Cl)cc1Cl`, the compound was called inactive.

In the case of `CCC(=O)C=Cc1ccc(OC)cc1`, the compound was called inactive.

As for `COC(O)c1ccccc1` (stereo unspecified), the result was inactive.

As to `CC1CCC(C(=O)O)CC1` (stereo unspecified), the call was inactive.

In the case of `CC1CNCC(C)O1` (stereo unspecified), the outcome was inactive.

`Cc1ccc(N=Nc2c(O)ccc3ccccc23)c(C)c1`: the call was inactive.

For `Nc1ccc(O)c(C(=O)O)c1`, the result was inactive.

With `Cc1[nH]nc2c1N=C(c1ccccc1Cl)c1cc([N+](=O)[O-])ccc1N2`, the result was inactive.

Turning to `O=C(O)C(=O)O`, the outcome was inactive.

Turning to `CCc1cccc(CC)c1N(COC)C(=O)CS(=O)(=O)O`, the compound was classed as inactive.

For `Clc1ccc2c(Cl)ccnc2c1`, the result was inactive.

Turning to `COC1=CC(=O)C[C@@H](C)[C@]12Oc1c(Cl)c(OC)cc(OC)c1C2=O`, the outcome was inactive.

Regarding `O=C(Nc1cccc([N+](=O)[O-])c1)c1cc2ccccc2cc1O`, the AC50 is 48.1 µM (active).

On to `CCc1cccc(CC)c1NC(=O)C(=O)O`, for which the compound was called inactive.

As for `O=CC(F)(F)C(F)(F)C(F)(F)F`, the call was inactive.

Regarding `CCCCCCc1ccc(N)cc1`, the compound was called inactive.

`COc1cccc(O)c1`: the call was inactive.

As to `FC(F)(F)C1(F)C(F)(F)C(F)(F)C(F)(F)C1(F)F`, the outcome was inactive.

As to `C=CC(=O)OCCC(F)(F)C(F)(F)C(F)(F)C(F)(F)C(F)(F)C(F)(F)C(F)(F)C(F)(F)F`, the result was inactive.

`CCCCCc1ccc(O)cc1`: the outcome was inactive.

Turning to `O=C1OC(=O)c2cc(-c3ccc4c(c3)C(=O)OC4=O)ccc21`, the result was inactive.

Take `FC(F)(F)C(F)(F)C(F)(F)C(F)(F)I`: the result was inactive.

In the case of `OCCN1CN(CCO)CN(CCO)C1`, the result was inactive.

As to `Oc1c(Cl)cc(Cl)cc1Sc1cc(Cl)cc(Cl)c1O`, the result was inactive.

On to `COc1cc([N+](=O)[O-])ccc1N`, for which the result was inactive.

As to `CC(C)(c1ccc(Oc2ccc(N)cc2)cc1)c1ccc(Oc2ccc(N)cc2)cc1`, the compound was called inactive.

For the compound `CCCC=O`, the outcome was inactive.

Turning to `CCCCCCCCC(C)=O`, the call was inactive.

On to `NC(C(F)(F)F)C(F)(F)F`, for which the call was inactive.

Regarding `Cc1ccc(C)c(S(=O)(=O)O)c1`, the call was inactive.
